# An excerpt weighted towards active compounds, which were near 0.96% of everything screened.
# A647 autofl – A647 region autofluorescence | Compound fluorescence, A647 channel (570/671 nm), Tris buffer | max dye-equivalent concentration, M | 59,000 tested, under 10 active | AID 592;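 further: values scaled relative to a standard on each plate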
#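 Tris 100 mM pH 8.0; cpd + A647 stds pin-transferred; 15 min RT; CCD imager, ex 570/em 671. Output = A647-equivalent conc. per cpd conc.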
# Rhodamine fluor – compound fluoresces in the rhodamine spectral region; AID 594; actives 0.05% (n = 59,000); max dye-equivalent concentration, M; Rhodamine-region fluorescence, 547/598 nm, Tris buffer; hits give high values; in the data active means max dye-equivalent concentration above about 11 nM; inconclusive means between about 1.1 nM and that limit
#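 qHTS spectral profiling of compounds without any target or enzyme present, in pH 8.0 Tris buffer; plates were read after a 15-minute room-temperature incubation using the rhodamine-region filter set.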
# TexasRed autofl – compounds fluorescent in Texas Red spectral region; actives 0.06% (n = 59,000); Compound fluorescence, Texas Red channel, 547/618 nm; hits give high values; AID 587; max dye-equivalent concentration, M; in the data active means max dye-equivalent concentration above about 10 nM; inconclusive means between about 1.1 nM and that limit
#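 Fluorescence at ex 547/em 618 nm, normalized against an on-plate Texas Red standard series to give dye-equivalent concentration per compound concentration. Buffer 100 mM Tris, pH 8.0; 15 min RT incubation before CCD imaging.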
# Fluorescein fluor – compound fluoresces in the fluorescein spectral region | actives 0.91% (n = 59,000) | max fluorescein-equivalent concentration, M | Compound autofluorescence, 480/540 nm, fluorescein-equivalent; hits give high values; in the data active means max fluorescein-equivalent concentration above about 10 nM; inconclusive means between about 1.1 nM and that limit
#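 Spectral profiling of library compounds in the fluorescein window (480 nm excitation, 540 nm emission) after 15 min at room temperature in pH 8.0 Tris (100 mM). Values are dye-equivalent concentrations.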
# A488 fluor – A488 region autofluorescence; compound autofluorescence, A488 spectral region, dye equivalency; Compound Type: qHTS ECL - MLSMR; max dye equivalency, M; AID 591; actives 0.1% (n = 59,000)
#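 Compounds pin-transferred into 100 mM Tris buffer, pH 8.0, incubated 15 min at room temperature, then imaged with 480 nm excitation/540 nm emission filters. Fluorescence converted to Alexa 488 dye-equivalent concentration via an on-plate six-point A488 standard curve.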
# Resorufin fluor – resorufin region autofluorescence; Compound fluorescence, resorufin region 547/598 nm, buffer; hits give high values; actives 0.04% (n = 59,000); AID 588; max dye-equivalent concentration, M
#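 Compounds in 100 mM Tris buffer, pH 8.0, incubated 15 min at room temperature, then read with 547 nm excitation and 598 nm emission filters. Fluorescence was converted to dye-equivalent concentration using an on-plate six-point resorufin standard curve.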
# Numbers without * were called inactive; i = inactive; ? = inconclusive; ! = not active in a repeat. Unless noted, how the calls were made is not given here.
SMILES,A647 autofl,Rhodamine fluor,TexasRed autofl,Fluorescein fluor,A488 fluor,Resorufin fluor
N#Cc1cccc(-c2nccc(-n3ccnc3)n2)c1,3.6e-09,i,i,i,i,i
C=CCn1c(O)c(CN2CCN(Cc3ccccc3)CC2)c(C)c(C#N)c1=O,1e-09,i,i,2.14e-08M*,i,i
O=[n+]1c2c(n([O-])c3cc(F)ccc31)CCCC2,1.04e-08,i,i,i,i,i
CC(C)OC(=O)CC(=O)c1sc2nc3c(cc2c1N)CN(C)CC3,2.61e-08,i,i,1.89e-07M*,?,i
CC(C)(C)OC(=O)N1CC=C2C(C#N)=C(N)C(C#N)(C#N)C(c3cccs3)C2C1 (stereo not drawn),4.06e-08,i,i,1.83e-08M*,i,i
COCCn1c(=O)c(-c2cccs2)nc2cnc(Nc3ccccc3)nc21,2.57e-08,i,i,2.69e-08M*,i,i
CCCC(=O)Nc1ccc(NC(=O)Cc2ccccc2)cn1,3.3e-09,i,i,?,i,i
COc1ccccc1NC(=O)c1cc2ccc(O)cc2o/c1=N\O,3.38e-08,i,i,1.45e-08M*,i,i
c1ccc(-c2nnc(Cn3c4ccccc4c4nc5ccccc5nc43)o2)cc1,4.71e-08,i,i,?,i,i
O=c1cc(-c2ccccc2O)oc2c1ccc1ccccc12,2e-09,i,i,i,i,i
C=CCN1C(=O)C2(c3ccccc31)C1CCCC=C1C(C#N)=C(N)C2(C#N)C#N (stereo not drawn),1.48e-08,i,i,i,i,i
CN(C)Cc1ccccc1-c1nccc(NCc2cccs2)n1,1.5e-09,i,i,1.09e-08M*,i,i
COc1ccc(-n2c(=O)c(-c3ccc(Cl)cc3)nc3cnc(N4CCOCC4)nc32)cc1,2e-09,i,i,?,i,i
CCOC(=O)c1c(C)oc2c1c(/C=N/c1ccccn1)c(O)c1ccccc12,1e-09,i,i,2.15e-08M*,i,i
NS(=O)(=O)c1cc2c(cc1Cl)N[C@@H](CC1CCCC1)NS2(=O)=O,1e-09,i,i,i,i,i
Cc1c(Nc2nc3ccccc3nc2NS(=O)(=O)c2ccccc2)c(=O)n(-c2ccccc2)n1C,1e-09,i,i,i,i,i
Cn1cnnc1Sc1nc2ccccc2nc1NS(=O)(=O)c1ccccc1,7e-09,i,i,?,i,i
Cn1c(CN2CCOCC2)c(C#N)c2ccccc21,1e-09,i,i,?,i,i
OCCN(CCO)c1nc(N2CCCCC2)c2nc(N(CCO)CCO)nc(N3CCCCC3)c2n1,3.38e-08,i,i,6.68e-07M*,2.93e-08M*,i
COc1cccc(N2C(=O)C3CC=C(Cl)CC3C2=O)c1 (stereo not drawn),2.49e-08,i,i,1.46e-08M*,i,i
CC(=O)N1C(=O)C(=C2C=C(C)OC(C)=C2)c2ccccc21,1.88e-08,i,i,2.26e-07M*,1.28e-08M*,i
COc1cccc(Nc2ncc3nc(-c4ccccc4)c(=O)n(C[C@H]4CCCO4)c3n2)c1,2.4e-09,i,i,1.14e-08M*,i,i
O=C(O)C1Sc2[nH]c(=O)sc2C2c3cc(Cl)ccc3OC(=O)C12 (stereo not drawn),1.71e-08,i,i,i,i,i
CN(C)c1ncc2nc(-c3cccs3)c(=O)n(C)c2n1,1.51e-08,i,i,1.46e-08M*,i,i
CCOC(=O)c1c(C)oc2ccc(O)c(CN(C)C)c12,1.7e-08,i,i,?,i,i
SMILES,A647 autofl,Rhodamine fluor,TexasRed autofl,Fluorescein fluor,A488 fluor,Resorufin fluor
Cc1c(-n2cc(C(=O)c3ccccc3O)cc(C#N)c2=O)c(=O)n(-c2ccccc2)n1C,2.32e-08,i,i,3.75e-08M*,?,i
Cc1cc(=O)[nH]c(SCCOc2ccc(OC(C)C)cc2)n1,1.71e-08,?,?,2.25e-08M*,i,?
COC(=O)c1ccc(C2/C(=C(/O)c3ccc(OC(C)C)cc3)C(=O)C(=O)N2c2cc(C)on2)cc1 (stereo not drawn),8e-09,i,?,i,i,i
CCCCCCNC(=O)C(C#N)c1nc2ccccc2nc1N1CCCC1 (stereo not drawn),1e-09,i,i,8.01e-07M*,4.11e-08M*,i
CCS(=O)(=O)CCSc1nc(C)cc(C)c1C#N,1e-09,i,i,i,i,i
COC(=O)N1CCC2(CCN(C(=O)Nc3ccc(OC)cc3)CC2)CC1,2.1e-08,i,i,1.54e-08M*,i,i
O=C1c2ccccc2C(=O)c2c(NC3CCCCC3)ccc(Nc3ccc(S(=O)(=O)O)cc3)c21,3.33e-08,1.2e-08M*,6.07e-08M*,?,i,?
COCCn1c(=O)c(-c2ccc(OC)cc2)nc2cnc(Nc3cccc(OC)c3)nc21,3.4e-09,i,i,1.05e-08M*,i,i
CN1CCc2c(sc3c2C(=O)NC(c2ccco2)N3)C1 (stereo not drawn),4.33e-08,i,i,1.33e-08M*,i,i
O=C1OCCN1/N=C\c1ccc([N+](=O)[O-])o1,1.87e-08,i,?,3.11e-08M*,i,i
COc1ccccc1-c1nccc(NCc2cccs2)n1,6.2e-09,i,i,i,i,i
O=C(CCN1C(=O)C2CC=C(Cl)CC2C1=O)N1CCCCC1 (stereo not drawn),2.33e-08,i,i,2.93e-08M*,?,i
CCOn1c(=O)c(-c2cc3ccccc3o2)[n+]([O-])c2ccccc21,1.39e-08,i,i,1.31e-07M*,?,i
CC1(C)Cc2c(C#N)c(N)sc(=S)c2CS1,1e-09,i,i,1.1e-08M*,i,i
CC(=O)[C@@H]1[C@@H]2C(=O)N(c3ccc(F)c(Cl)c3)C(=O)[C@@H]2C2c3ccccc3C=CN21 (stereo partly drawn),3.54e-08,?,?,3.31e-08M*,?,?
Cc1nc2ccc(Cl)cc2nc(C)/c1=N\O,1.13e-08,i,?,1.08e-07M*,?,i
Cc1cc(C)n(C(=O)COc2c(C)cccc2C)n1,3.87e-08,i,i,?,i,i
CN1/C(=C\C(=O)COC(=O)Cn2nnc(-c3ccccc3)n2)C(C)(C)c2ccccc21,9.5e-09,?,2.21e-08M*,?,i,?

# Screens (PubChem)
